We go through 40 compounds from PubChem BioAssay (Tox21).

SMILES strings stand for the structures. Where “and” joins values, the source holds several entries; their conditions need not be identical. Identical values can stand only once. Records with an inconclusive call do not appear. A call without a number means that no potency is given here. The source holds several records for some structures; these can differ, active in one and inactive in another. Calls of active or inactive are those of the source. Calls come from the whole dose curve.
Potency is the fitted concentration of half-maximal effect.

5-hydroxytryptamine receptor 2A (Homo sapiens), sequence (P28223 whole entry, looked up): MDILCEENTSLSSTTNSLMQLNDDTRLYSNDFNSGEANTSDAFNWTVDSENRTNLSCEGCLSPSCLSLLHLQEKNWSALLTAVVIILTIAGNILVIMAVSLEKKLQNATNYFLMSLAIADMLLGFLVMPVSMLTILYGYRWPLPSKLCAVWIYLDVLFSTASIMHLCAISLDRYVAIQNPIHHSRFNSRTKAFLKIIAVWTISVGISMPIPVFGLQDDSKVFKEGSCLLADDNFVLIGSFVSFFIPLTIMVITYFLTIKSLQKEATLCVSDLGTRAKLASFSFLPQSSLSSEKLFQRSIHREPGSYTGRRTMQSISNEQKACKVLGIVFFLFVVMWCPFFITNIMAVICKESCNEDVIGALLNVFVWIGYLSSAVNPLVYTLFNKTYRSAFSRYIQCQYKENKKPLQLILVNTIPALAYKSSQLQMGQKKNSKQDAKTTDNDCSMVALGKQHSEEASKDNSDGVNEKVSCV

The assay has as its target 5-hydroxytryptamine receptor 2A (Homo sapiens) (UniProt P28223). In words: 5-hydroxytryptamine receptor 2A (HTR2A) small molecule agonists, cell-based qHTS assay (AID 1963587). Note: nearly all actives have a fitted effect of over 30% in size. Particulars: HTR2A-CHO cells, calcium flux fluorescence, agonist mode; series mostly up to 76.8 µM. The text has this:
National Center for Advancing Translational Sciences [NCATS]
Division of Preclinical Innovation [DPI]
U.S. Environmental Protection Agency [EPA]
National Institutes of Environmental Health Sciences [NIEHS]
National Toxicology Program [NTP]
U.S. Food and Drug Administration [FDA]
The HTR2A receptor is a subtype of the 5-HT2 receptor that belongs to the serotonin receptor family and is a G protein-coupled receptor (GPCR). The HTR2A-CHO cell line stably expressing human 5-hydroxytryptamine receptor 2A (HTR2A) can be used for screening agonists of interactions between 5-HT2 and its ligands. The HTR2A-CHO calcium flux assay is a homogeneous fluorescence-based assay for detecting the intracellular calcium level using FDSS kinetic plate reader system.
HTR2A-CHO cells were dispensed at 2000 cells/3uL/well in 1536-well black-clear bottom plates using a Multidrop Dispenser. After the assay plates were incubated at a 37 C/5% CO2 incubator for 18 h, 3 uL of Dye Loading Buffer was transferred to the assay plate by a Flying Reagent Dispenser. The assay plates were incubated at 37 C for 1h. For agonist mode, 23 nL of compounds dissolved in DMSO, positive controls or DMSO only was transferred to the assay plate by a pin tool. The fluorescence intensity in the plates was measured using FDSS 7000EX kinetic plate reader for 2 min at 1 sec intervals.
For orientation: In qHTS, concentration-response curves come from the screen itself.
As for `COc1ccc(O)c(C(C)(C)C)c1`, the Potency result was “inactive”.
`C=CCN(CC=C)C(=O)C(Cl)Cl`: the Potency result is “inactive”.
As for `O=P(Cl)(Cl)Cl`, the Potency entry is “inactive”.
In the case of `Cn1c(N)nc2c3cccnc3ccc21`, the Potency entry is “inactive”.
In the case of `N#Cc1ccc(Cl)cc1`, the Potency entry is “inactive”.
The result for `C[N+](C)(C)CC(=O)[O-]` reads “inactive”; that for `CCOP(=O)(O)OCC` (tested in a mixture with another compound), “inactive and 19.3 µM (active)”; that for `OC[P+](CO)(CO)CO`, “inactive”.
The result for `COC(=O)NC(=S)Nc1ccccc1NC(=S)NC(=O)OC` reads “inactive”; that for `Nc1c(Cl)cc([N+](=O)[O-])cc1Cl`, “inactive”; that for `COc1ccc(C=O)cc1`, “inactive”.
The result for `BrCCBr` reads “inactive”; that for `CCCCCCn1cc[n+](C)c1`, “inactive”; that for `CC(C)(c1ccccc1)c1cc(-n2nc3ccccc3n2)c(O)c(C(C)(C)c2ccccc2)c1`, “inactive”.
Take `O=C1CCCO1`: the Potency entry was “inactive”.
As to `N#CCCCl`, the Potency result is “inactive”.
Consider `CC(C)(C)C(=O)CCl`, for which the Potency result was “inactive”.
The result for `Oc1cc(Cl)ccc1Cl` reads “inactive”; that for `NC(=O)CF`, “inactive”.
With `CCCCN=C=O`, the Potency entry was “inactive”.
The result for `Cc1cccc(N=Nc2ccc(N(C)C)cc2)c1` reads “inactive”.
For the compound `CCCCCCOC(=O)c1ccccc1C(=O)OCCCCCC`, the Potency result is “inactive”.
The result for `CS(=O)(=O)NC(=O)c1cc(Oc2ccc(C(F)(F)F)cc2Cl)ccc1[N+](=O)[O-]` reads “inactive”.
Take `C=COCCCl`: the Potency entry is “inactive”.
Regarding `CC(=O)[O][Hg][c]1ccccc1`, the Potency is 21.7 µM (active) and 54.9 µM (active) and inactive.
The result for `ClC(Cl)(Cl)C(Cl)(Cl)Cl` reads “inactive”; that for `COc1cc2c(cc1OC)[C@@]13CCN4CC5=CCO[C@H]6CC(=O)N2[C@H]1[C@H]6[C@H]5C[C@H]43`, “inactive”; that for `CCOC(=O)CC(SP(=O)(OC)OC)C(=O)OCC` (stereo not given), “inactive”.
`CCCCCCCC[N+](C)(CCCCCCCC)CCCCCCCC`: the Potency result is “inactive”.
The result for `C=CCCl` reads “inactive”; that for `O=C(O)C(Br)Br`, “inactive”.
The result for `CCCSC(=O)Cl` reads “inactive”; that for `Cc1ncc2n1-c1ccc(Cl)cc1C(c1ccccc1F)=NC2`, “inactive”; that for `CCCCc1c(C)nc(NCC)[nH]c1=O`, “inactive”.
Regarding `CC(COc1ccc(Oc2ccccc2)cc1)Oc1ccccn1` (stereo not given), the Potency result was “inactive”.
Consider `CNC(=O)Oc1c(C(C)(C)C)cc(C)cc1C(C)(C)C`, for which the Potency entry is “inactive”.
As for `C=CCBr`, the Potency entry is “inactive”.
In the case of `COC(C)(C)C`, the Potency entry is “inactive”.
Turning to `C=CC(=O)OCCO`, the Potency entry is “inactive”.
In the case of `CC(C)OC(=O)Cc1ccccc1`, the Potency entry was “inactive”.
